Screening data (PubChem BioAssay)
The list is not random: actives were taken first. Their share in the collection is about 3.3%.
Sm TGR inh = S. mansoni TGR enzyme inhibition; Q962Y6; purified TGR, DTNB reduction, TNB absorbance 405 nm; Potency, µM (highest dose often 114 µM), most hits filed as inhibitors; hit rate 3% among 360,000; AID 485364; note: nearly all actives have a fitted effect of over 60% in size
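First, TGR (20 nM dispensed) and NADPH were mixed with compound. Second, a 15 min room-temperature incubation followed. Third, further NADPH and then DTNB were added to start the reaction. Finally, TNB absorbance was monitored kinetically.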
AmpC no deterg = blocks E. coli AmpC beta-lactamase in detergent-free assay; AmpC nitrocefin hydrolysis, absorbance 480 nm, 0.0001% Triton; Potency, µM (top dose mostly 57.1 µM), usual class: inhibitors; hit rate 0.52% among 330,000; note: nearly all actives have a fitted effect of over 20% in size
Target sequence (P00811 whole entry, looked up): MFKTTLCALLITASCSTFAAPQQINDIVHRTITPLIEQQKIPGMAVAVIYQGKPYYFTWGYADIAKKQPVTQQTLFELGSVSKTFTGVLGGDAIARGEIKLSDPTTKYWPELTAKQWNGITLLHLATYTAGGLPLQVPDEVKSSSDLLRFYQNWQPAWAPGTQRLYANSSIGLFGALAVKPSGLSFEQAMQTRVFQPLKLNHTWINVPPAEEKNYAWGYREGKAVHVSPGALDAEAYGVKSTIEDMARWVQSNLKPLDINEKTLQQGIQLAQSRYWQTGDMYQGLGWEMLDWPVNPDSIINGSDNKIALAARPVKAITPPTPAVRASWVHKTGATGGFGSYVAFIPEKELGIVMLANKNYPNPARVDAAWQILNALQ
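20 mM phosphate pH 7.0 + 0.01% (detergent screen) or 0.0001% Triton X-100; 5.3 nM AmpC reagent; cpd preinc 15 min RT; nitrocefin (800 uM stock) to start; A480 q20 s × 4 min; Activity was normalised to no-enzyme and no-compound control wells.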
AmpC inh detg = inhibitors of E. coli AmpC beta-lactamase with detergent | AmpC hydrolysis of nitrocefin, absorbance 480 nm, 0.01% Triton | Potency, µM (titrated, usually from 114 µM), usual class: inhibitors | hit rate 0.041% among 370,000; note: nearly all actives have a fitted effect of over 25% in size
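AmpC (5.3 nM in the dispensed reagent) in 20 mM phosphate pH 7.0 with 0.01% (detergent screen) or 0.0001% Triton X-100 was preincubated with compounds for 15 min at room temperature. Nitrocefin was then added from an 800 uM solution, and hydrolysis was followed at 480 nm.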
Each line names hits and unclear results; the compound was inactive in the other large screens. Calls come from the whole dose curve; as a rule, active = well fitted curve in the direction sought with a large enough effect; inconclusive = small, poorly fitted or top-dose-only effect, or another doubt; inactive = no such curve, though single readings can be large; an effect the other way counts as inactive or inconclusive.

O=S(=O)(c1cccc(Cl)c1)c1nnn2c1nc(NC1CCCC1)c1sccc12	none (no result: AmpC no deterg)
Cc1cccc(NC(=O)C2CCCC2)c1	AmpC inh detg inconclusive
COc1ccc(NC(=O)CSc2ncc(-c3ccc(F)cc3)n2Cc2ccco2)cc1	AmpC inh detg inconclusive
COc1ccc(COc2ccsc2C(=O)Nc2ccc(Cl)cc2)cc1	AmpC no deterg 0.35µM
Cc1c(C)c2c(cc(C)c3c(-c4ccccc4)coc32)oc1=O	none (no result: AmpC no deterg)
COc1cccc(Cn2c(NCc3ccco3)nc3c2c(=O)n(C)c(=O)n3C)c1	none
CC1=C(C(=O)Nc2ccc(C)cc2C)C(c2cc(Br)ccc2F)n2ncc(C(=O)Nc3ccc(C)cc3)c2N1 (configuration not stated)	none (no result: AmpC no deterg)
COc1ccc(Cl)c(Cn2c(NCc3ccco3)nc3c2c(=O)n(C)c(=O)n3C)c1	Sm TGR inh 50.1µM
COc1ccc(CNc2nc3ccccc3n2C)c(OC)c1	none
CCCC1Cc2nc(Cl)c(C#N)cc2CO1 (configuration not stated)	Sm TGR inh 40µM
CCCC(=O)Nc1ccc(Cl)c(NC(=O)c2cccnc2)c1	AmpC no deterg 0.159µM
C=Cc1ccc(Cn2c(=O)n(-c3ccc(C)cc3)c(=O)c3c2c2cc(OC)ccc2n3C)cc1	none (no result: AmpC no deterg)
COc1ccc(C(c2nnnn2C(C)(C)C)N2CCN(c3nc4ccccc4s3)CC2)cc1 (configuration not stated)	none
CN(C)CCCN(C(=O)CCSc1ccccc1)c1nc2cc3c(cc2s1)OCO3	Sm TGR inh inconclusive, AmpC inh detg inconclusive
COC(=O)c1c(SC)nc2ccccc2c1OCc1ccccc1Cl	none (no result: AmpC no deterg)
Cc1ccc(Cl)c2sc(N3CCN(C(=O)c4ccco4)CC3)nc12	none
Cc1ccc(NC(=O)Cn2c(=O)n(Cc3ccco3)c(=O)c3oc4ccccc4c32)cc1C	none (no result: AmpC no deterg)
CC(=O)c1cccc(NC(=O)CSc2ccc(-c3ccco3)nn2)c1	Sm TGR inh inconclusive
COC(=O)C1CN(C#N)N(c2ccc(Cl)cc2)C12c1ccccc1-c1ccccc12 (configuration not stated)	Sm TGR inh 5.62µM, AmpC inh detg inconclusive
Cc1nc(Oc2ccccc2)c2ccccc2n1	none
Cc1c(C(=O)OC2CCC(C)CC2)[nH]c2c1C(=O)CC(c1ccc(F)cc1)C2 (configuration not stated)	none (no result: AmpC no deterg)
O=C(COc1ccc([N+](=O)[O-])cc1)Nc1cccc2cccnc12	none (no result: AmpC no deterg)
O=C(O)c1cc(NCc2ccc3c(c2)OCO3)ccc1N1CCOCC1	none
O=c1c(-c2ccco2)[n+]([O-])c2ccccc2n1OCc1c(F)cccc1F	Sm TGR inh 16µM
COc1ccc(S(=O)(=O)Nc2cccc(C(C)=O)c2)cc1Br	none (no result: Sm TGR inh)
Cc1ccc(-c2nc3cc(C(C)C)ccc3o2)cc1NC(=O)c1cc([N+](=O)[O-])ccc1N1CCOCC1	none (no result: AmpC no deterg)
O=C(CSc1nnc(Cc2cccs2)n1Cc1ccco1)Nc1cc(Cl)cc(Cl)c1	Sm TGR inh 35µM
c1ccc(-c2onc(-c3ccco3)c2-c2ccc3c(c2)OCO3)cc1	Sm TGR inh 50.1µM
Cc1ccc(C)c(C(=O)Cn2ncc(Cl)c(Cl)c2=O)c1	Sm TGR inh 50µM
Nc1c(C(=O)NCc2ccccc2)nnn1Cc1cccc(Br)c1	AmpC inh detg inconclusive (no result: AmpC no deterg)
Cc1ccc(C)c(/C=N/n2cc(-c3ccccc3)[nH]c2=S)c1	AmpC no deterg 16µM
Cc1cc(C)n(C(C[N+](=O)[O-])c2ccc(Cl)cc2)n1 (configuration not stated)	AmpC no deterg 17.8µM
Cc1cc(C)c(NC(=O)/C=C\C(=O)O)c([N+](=O)[O-])c1	Sm TGR inh 16µM
Cc1cccc(N2CCN(C(=O)c3cn(CC(C)C)c(=O)c4c3c3ccccc3n4C)CC2)c1C	none (no result: AmpC no deterg)
O=C(Cn1ncc2c3ccccc3n(Cc3cccc(Cl)c3)c2c1=O)Nc1ccc(F)cc1F	none (no result: AmpC no deterg)
CCN1C(=O)N(CC)C(=O)C2(Cc3ccccc3N3CCN(c4ccccc4)CC32)C1=O (configuration not stated)	Sm TGR inh 44.7µM
COc1cccc(=O)c2c(C)n(-c3cc(C)cc(C)c3)c(C)c12	none
Cc1ccc(Cl)cc1NC(=O)Cn1cc(S(=O)(=O)Cc2ccccc2Cl)c2ccccc21	none (no result: AmpC no deterg)
Cc1cccc(C(=O)NC2CCN(C(=O)NCc3ccccc3)CC2)c1	Sm TGR inh 11µM
Cc1ccc2c(c1)c1ccc3c(c1n2C)C(=O)C=CC3=O	Sm TGR inh 2.51µM
CCC(C)(C)n1nnnc1C(c1ccc(O)c(OC)c1)N1CCN(c2nc3ccccc3s2)CC1 (configuration not stated)	Sm TGR inh 0.708µM, AmpC inh detg inconclusive
c1cncc(CNc2ncnc3ccc(-c4ccco4)cc23)c1	Sm TGR inh 8.9µM
Cc1ccc(N(Cc2cc(=O)[nH]c3ccccc23)C(=O)CCl)c(C)c1	Sm TGR inh 13µM
